Measurements from ChEMBL document CHEMBL1157539, “Thousands of chemical starting points for antimalarial lead identification” (Nature, 2010).

Each molecule was assayed on Plasmodium falciparum (assay: GSK_TCMDC: Inhibition of Plasmodium falciparum 3D7 in whole red blood cells, using parasite LDH activity as an index of growth. Test compounds present at 2uM).
Format: functional

| SMILES | Inhibition [%] |
| --- | --- |
| O=C(Cc1c[nH]cn1)Nc1cccc(-c2ccc(-c3nc4cc(F)ccc4[nH]3)cc2)c1 | 100 |
| O=C(N[C@H]1CCN(Cc2ccc(OCCN3CCCC3)c3ccccc23)C1)c1ccc(Cl)c(Cl)c1.O=C(O)C(F)(F)F | 100 |
| Br.CCc1ccccc1OCCCON1C(=N)N=C(N)NC1(C)C | 95 |
| COc1ccc(Nc2nccc(NCCNC(=O)c3cc4ccccc4s3)n2)cc1 | 98 |
| COc1cccc(NC(=O)c2ccc(NCCCN3CC(C)CC(C)C3)c([N+](=O)[O-])c2)c1 (stereo not given) | 100 |
| Cl.Clc1cccnc1N1CCN(c2ncccc2Cl)CC1 | 97 |
| CCCNCc1ccc(-c2ccc(CN(CCOC)C(=O)CC3CCCC3=O)cc2)nc1.O=C(O)C(F)(F)F (stereo not given) | 93 |
| C#CCN(Cc1ccc2[nH]c(N)nc(=O)c2c1)c1ccc(C(=O)N[C@@H](CCC(=O)O)C(=O)O)cc1 | 95 |
| CN1CCN(CC(=O)Nc2cccc(-c3ccc(-c4nc5cc(F)ccc5[nH]4)cc3)c2)CC1 | 100 |
| FC(F)(F)c1ccc(CNCC2CCN(Cc3ccc4c(c3)OCO4)CC2)cc1.O=C(O)C(F)(F)F | 80 |
| Cc1cccc(C)c1/N=C1\NC(=S)N(c2cccc(Cl)c2)C12CCC(C(C)(C)C)CC2 (stereo not given) | 87 |
| OC(c1ccccc1)C1CN(Cc2ccccc2)CCC1(O)c1ccccc1 (stereo not given) | 91 |
| CC(C)CC1c2[nH]c3ccccc3c(=O)c2CN1C(=O)OC(C)(C)C (stereo not given) | 97 |
| Cc1[nH]c(C)c(-c2ccc(-c3ccc4c(c3)OCO4)nc2)c(=O)c1Br | 96 |
| Oc1ccccc1CN1CCC2(CCCN(Cc3ccccc3F)C2)C1 (stereo not given) | 98 |
| CCS[C@@H]1O[C@H](COC(=O)c2ccccc2)[C@H](OC(=O)c2ccccc2)[C@H](OC(=O)c2ccccc2)[C@H]1OC(=O)c1ccccc1 | 98 |
| COc1ccc(-c2nc(NC(=O)CS(=O)(=O)c3ccccc3)sc2C)cc1 | 99 |
| Nc1ccc2[nH]cc(C3CCN(CC4CCC(NC(=O)/C=C/c5ccc(Cl)c(Cl)c5)CC4)CC3)c2n1 (stereo not given) | 100 |
| O=C(NC1CCCCC1)N(Cc1cccc(-c2ccc(CNCCc3ccccc3)cc2)c1)C1CCN(Cc2ccccc2)CC1.O=C(O)C(F)(F)F | 93 |
| O=C(Cc1ccc(Nc2nccc(Nc3cccc4[nH]ncc34)n2)cc1)Nc1ccc(C(F)(F)F)cc1 | 100 |

| SMILES | Inhibition [%] |
| --- | --- |
| CC(C)(C)c1ccc(CNC(=O)c2cc(CNC3CCNCC3)ccc2O)cc1 | 96 |
| Nc1c2c(nc3ccc(NC(=O)c4ccccc4)cc13)CCCC2 | 99 |
| CNC(=O)NC1=NC(C)(C)N(OCc2ccc(Cl)c(Cl)c2)C(NC(=O)NC)=N1 | 99 |
| Cc1ccc(NCc2cccc(F)c2)cc1S(=O)(=O)N[C@@H]1CCN(C#N)C1 | 89 |
| CN1CCN(c2ccnc3ccc(NC(=O)Nc4ccc(Cl)c(Cl)c4)cc23)CC1 | 97 |
| O=C(Nc1ccc(N2CCCN(Cc3cccc(F)c3)CC2)cc1)c1ccc(F)cc1.O=C(O)C(F)(F)F | 96 |
| COc1cc(Cc2cnc(NCCN3CCNCC3)nc2N)ccc1OCc1ccc(C(F)(F)F)cc1 | 98 |
| CN(C)S(=O)(=O)c1ccc(C(=O)N(c2nc(-c3ccccc3)cs2)C2CCCCC2)cc1 | 98 |
| CCCCCc1cnc2nc(N)nc(N)c2c1C.Cl | 96 |
| Nc1nc(N)c2c(ccc3nn(C4CCCC4)cc32)n1 | 97 |
| Oc1ccc(C=NNC(S)=Nc2cccc3ccccc23)c(O)c1 | 89 |
| CC(=O)Nc1ccc(C(=O)Nc2ccc(-c3cccc(-c4nc5cc(F)ccc5[nH]4)c3)cc2)cn1 | 100 |
| CCCc1cn2c3c(cc(C(=O)N[C@@H](Cc4ccccc4)[C@H](O)CNC4CCCCC4)cc13)N(C)S(=O)(=O)CC2.O=CO | 99 |
| O=C(Nc1cccnc1)c1ccc(-c2cc3ccncc3cc2OC2CCNCC2)s1 | 97 |
| COC(=O)c1cccc(CNCc2cccc(-c3ccc(-c4nc5cccc(C)c5[nH]4)cc3)c2)c1.O=C(O)C(F)(F)F | 100 |
| COc1nc2c(CCN3CCC(NCc4ccc5c(n4)NC(=O)CO5)CC3)c(Cl)cnc2cc1F.Cl | 99 |
| N#Cc1ccc(CN2CCC(Oc3ccc(NC(=O)c4cccs4)cc3)C2)cc1.O=C(O)C(F)(F)F (stereo not given) | 82 |
| CCN(CC)S(=O)(=O)c1ccc(C(=O)Oc2ccccc2N(Cc2ccc(OC)cc2)C2=NS(=O)(=O)c3ccccc32)cc1 | 98 |
| COc1ccc(CCNCCCCCNCCc2ccc(Cl)cc2)cc1OC.Cl | 100 |
| O=C(Nc1ccc(-c2nc3ccccc3[nH]2)cc1)c1ccc(S(=O)(=O)N2CCCCC2)cc1 | 95 |
